# An excerpt weighted towards active compounds, which were near 2.9% of everything screened.
# PAFAH1B2 FP inh – PAFAH1B2 (human) inhibition; recombinant PAFAH1B2, FP-rhodamine activity probe, fluorescence polarization; inhibition, % at 3.39 µM; 340,000 tested, 1.2% active; AID 492953;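 active = inhibition above the mean of all tested compounds plus 3 SD, cut at about 24% in these data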;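 note: 0% = enzyme with DMSO and 100% = wells lacking PAFAH1B2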
# Target sequence (P68402 whole entry, looked up): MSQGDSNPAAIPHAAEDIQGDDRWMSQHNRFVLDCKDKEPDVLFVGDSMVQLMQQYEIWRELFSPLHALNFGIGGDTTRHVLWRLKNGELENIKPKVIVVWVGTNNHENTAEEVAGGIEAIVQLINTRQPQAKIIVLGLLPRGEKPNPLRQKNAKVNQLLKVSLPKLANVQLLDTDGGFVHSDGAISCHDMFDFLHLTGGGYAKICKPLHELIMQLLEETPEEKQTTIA
# pPAFAH FP inh – inhibitors of human plasma PAF acetylhydrolase (pPAFAH); 330,000 tested, 1.5% active; AID 463082; recombinant pPAFAH, FP-rhodamine probe fluorescence polarization; inhibition, % at 3.39 µM;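 active = inhibition above the mean inhibition across the screen plus 3 SD, cut at about 25% in these data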;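 note: inhibitors block binding of the rhodamine activity-based probe so polarization drops; 0% = enzyme with DMSO and 100% = wells lacking pPAFAH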
# Fam108B inh – blocks mouse Fam108B hydrolase in RBBP9 counter-screen; 300,000 tested, 0.33% active; recombinant Fam108B, FP-Rh probe fluorescence polarization; inhibition, % at 9.51 µM; AID 1947;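 active = inhibition above the screen mean inhibition plus 3 SD, computed separately per campaign, cut at about 18% in these data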;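 note: inhibitors lower polarization as less probe binds the enzyme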
# PAFAH1B3 inh – inhibitors of human PAFAH1B3; AID 492972; Q15102; inhibition, % at 3.39 µM; recombinant PAFAH1B3, FP-rhodamine probe, fluorescence polarization; 340,000 tested, 0.28% active;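 active = inhibition above the screen-wide average of all tested compounds plus 3 SD, cut at about 25% in these data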;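 note: 0% = enzyme with DMSO only and 100% = wells lacking PAFAH1B3 protein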
# PME-1 primary – PME-1 (human) inhibition | Q9Y570 | recombinant PME-1, FP-Rh probe fluorescence polarization | inhibition, % at 5.9 µM | 320,000 tested, 0.53% active | AID 2130;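 active = inhibition above the campaign mean of all compounds plus 3 SD, cut at about 26% in these data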;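 note: competitive labeling of PME-1 active site by serine hydrolase directed probe; 0% = PME-1 with DMSO and 100% = wells lacking PME-1 enzyme; inhibitors block probe labeling so polarization falls and inhibition rises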
# Target sequence (Q9Y570 whole entry, looked up): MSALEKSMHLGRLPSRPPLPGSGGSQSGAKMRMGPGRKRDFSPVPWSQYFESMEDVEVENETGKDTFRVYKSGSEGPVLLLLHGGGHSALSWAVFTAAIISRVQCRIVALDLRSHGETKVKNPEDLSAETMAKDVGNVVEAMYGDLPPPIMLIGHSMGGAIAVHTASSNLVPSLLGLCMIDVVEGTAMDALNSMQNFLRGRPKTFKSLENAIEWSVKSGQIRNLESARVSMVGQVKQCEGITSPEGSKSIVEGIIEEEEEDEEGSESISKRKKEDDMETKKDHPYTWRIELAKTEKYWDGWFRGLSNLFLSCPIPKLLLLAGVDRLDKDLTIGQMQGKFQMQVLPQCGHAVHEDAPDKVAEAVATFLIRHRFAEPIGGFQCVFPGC
# PAFAH2 inh – PAFAH2 (human) inhibition; 340,000 tested, 0.99% active; AID 492956; Q99487; inhibition, % at 3.39 µM; recombinant PAFAH2, FP-rhodamine activity probe, fluorescence polarization;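 active = inhibition above the mean over all tested compounds plus 3 SD, cut at about 30% in these data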;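 note: inhibitors block probe labeling of enzyme so polarization drops; 0% = enzyme with DMSO and 100% = wells lacking PAFAH2 protein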
# Numbers without * were called inactive; . = no result given.
SMILES,PAFAH1B2 FP inh,pPAFAH FP inh,Fam108B inh,PAFAH1B3 inh,PME-1 primary,PAFAH2 inh
O=C(OCc1ccc(Br)cc1)c1ccncc1,12,-3,-1,4,1,0
O=C(c1cccc(NS(=O)(=O)c2ccccc2)c1)N1CCCC1,-1,4,-2,-1,2,-5
COc1cccc(NC(=O)COC(=O)c2nc(Cl)ccc2Cl)c1,-5,9,0,2,-4,-3
COc1ccc(-c2nc(CN3CCC(C(=O)NC4CCCc5ccccc54)CC3)c(C)o2)cc1OC (stereo not drawn),1,.,.,11,.,-13
Cc1ccc(C)c(N2CCN(c3ncccc3[N+](=O)[O-])CC2)c1,4,28*,-5,6,4,2
CCC1C/C(=C/c2ccco2)C(=O)/C(=C/c2ccco2)C1 (stereo not drawn),.,37*,-4,.,-4,.
Cc1ccc(NC(=O)c2cc(-c3ccco3)nc3ccccc23)cc1S(=O)(=O)N1CCOCC1,-6,27*,13,0,-2,-8
COc1cccc(/C=N/NC(=O)C(=O)Nc2ccccc2OC(F)(F)C(F)F)c1O,5,12,8,27*,-8,35*
Cc1ccc(-c2nc(CSCC(=O)N3CCN(c4ccccn4)CC3)c(C)o2)cc1,25*,0,-2,3,3,3
Cc1ccc(S(=O)(=O)CC(c2ccccc2)N2CCCCC2)cc1 (stereo not drawn),9,9,1,0,15,-1
CCOc1ccc(CCNC(=O)CCS(=O)(=O)c2ccc(OC)cc2)cc1OCC,0,34*,0,-2,-5,0
CC(C)(C)n1cnc2cc(NCc3ccc(Br)cc3)ccc21,34*,8,-17,6,-18,1
Nc1ccc2nc3c(=O)n(CCc4ccccc4)c(=O)[nH]c3nc2c1,.,17,6,.,39*,.
O=C(N/N=C/c1c(O)ccc2ccccc12)c1cccnc1,20,25*,5,25,10,11
CC1(C)CC(=O)C(C=NCCN2CCN(C3CC(=O)N(c4ccc(F)cc4)C3=O)CC2)=C(O)C1 (stereo not drawn),3,2,1,0,-6,8
O=C1CCc2cc(S(=O)(=O)NCCCC(=O)N3CCN(Cc4ccc5c(c4)OCO5)CC3)ccc2N1,4,3,-6,5,-2,5
COc1cc(OC)cc(C(=O)OCC(=O)Nc2cccc(C(C)=O)c2)c1,4,1,-2,6,-6,7
Cc1ccc(C(=O)Nc2ccccc2N2CCCC2)s1,7,6,.,10,0,5
Cc1cc(C(F)(F)F)c(C#N)c(SCC(=O)Nc2nc3cc(Br)ccc3s2)n1,-29,-1,-22,-57,-27,-54
CCN(Cc1ccccc1)C(=O)c1cc(COc2c(F)cccc2F)on1,5,1,-3,7,-6,-2
COc1ccc(NC(=S)N2CCC(N(C)CCN3CCOCC3)CC2)cc1,-8,4,-1,7,1,-5
Cc1cccc(NC(=O)CCCSc2nc3ccccc3[nH]2)c1,0,1,-1,3,3,-4
CCOC(=O)C1(Cc2ccc(Cl)cc2)CCN(C2CCC2)CC1,1,2,3,2,2,2
O=C(Nc1cccc(S(=O)(=O)N2CCOCC2)c1)c1ccc2ccccc2n1,-3,-2,0,-4,-1,2
CCCOc1ccccc1OCC(=O)N1CCN(S(=O)(=O)c2ccc(Cl)cc2)CC1,25*,2,.,-1,2,-4
SMILES,PAFAH1B2 FP inh,pPAFAH FP inh,Fam108B inh,PAFAH1B3 inh,PME-1 primary,PAFAH2 inh
Cc1ccc(S(=O)(=O)N2CCOCC2)cc1C(=O)NCCc1ccc(Cl)cc1,30*,1,.,7,.,0
Cc1ccc(C(CCN(Cc2ccccc2)C(=O)c2ccco2)c2ccco2)cc1 (stereo not drawn),-4,30*,-3,1,-14,15
CC1CCC2(CC1)NC(=O)N(CC(=O)Nc1cc(S(=O)(=O)N3CCCC3)ccc1Cl)C2=O (stereo not drawn),3,2,.,8,.,-3
Cc1ccc(C(=O)N2CCCC(CCC(=O)N3CCN(c4ccccn4)CC3)C2)cn1 (stereo not drawn),8,7,-1,15,6,4
Cc1ccccc1Cn1c(NC2CCCC2)nc2c1c(=O)[nH]c(=O)n2C,2,33*,2,3,3,5
COc1ccc(NC(=O)c2cccc3ccccc23)cc1,-1,-8,6,1,-2,1
CCOC(=O)c1sc(N=NC2=C(O)CCCC2=O)c(C(=O)OCC)c1C,-5,28*,8,2,8,10
COC(=O)C1CCCCN1C(=O)c1cc(COc2cccc3cnccc23)on1 (stereo not drawn),0,-5,4,7,-5,1
Cc1cc(=O)n(C)c(=O)n1CCCCCCN1CCCC1,4,2,-6,-8,-3,-4
Nc1ccccc1C(=O)/C=C/c1ccc2c(c1)OCO2,-2,2,-1,-1,2,2
O=C(CCSCc1ccc(Cl)cc1)NC1CCCC1,27*,4,6,1,-1,-2
CC(OC(=O)c1ccc(CN2CCCC2=O)cc1)C(=O)Nc1ccc(Cl)cc1 (stereo not drawn),3,-1,.,3,0,-5
O=C(NC1CC1)C1=C[C@@H](c2csc3ccccc23)C[C@@H](OCCCCO)O1,1,7,-1,1,4,-2
Cn1cccc1C1C=C(c2ccc(C(C)(C)C)cc2)Nc2ncnn21 (stereo not drawn),15,11,0,8,-2,2
Cc1ccc(COc2ccc(/C=N/O)cc2)cc1,33*,1,-2,1,-5,1
O=C1C2C3C=CC(CC3)C2C(=O)N1c1cccc(C(F)(F)F)c1 (stereo not drawn),0,2,-6,-2,-4,-1
CCC(C)c1ccccc1NC(=O)COC(=O)c1ccc(N2CCCC2)c([N+](=O)[O-])c1 (stereo not drawn),-2,30*,-1,4,13,79*
COc1ccccc1/C=N/NC(=O)c1cccc(OC(F)(F)C(F)F)c1,-1,2,-4,0,-10,-4
CN(C)S(=O)(=O)c1ccc(NC(=O)CSc2nc3ccccc3n2-c2ccccc2)cc1,-14,12,-31,-19,-39,-27
O=[N+]([O-])c1cc(S(=O)(=O)Nc2ccccc2)ccc1N1CCN(c2ccc(O)cc2)CC1,0,30*,8,12,11,7
Cc1ccc(CNC(=O)CCSCc2cccc(F)c2)cc1,25*,17,1,8,3,0
COc1cccc([C@@H]2CC=C(C(=O)O)[C@H](c3ccc(F)cc3)N2S(=O)(=O)c2ccc(C)cc2)c1,26*,-4,3,17,-4,-3
COc1cc(S(=O)(=O)Nc2cccc(C)c2)ccc1NC(=O)c1cccnc1,-2,30*,-1,-2,-1,-7
CC1=C(C#N)C(=O)N(C2CCS(=O)(=O)C2)C(=O)/C1=C\c1ccc(C)o1 (stereo not drawn),.,37*,8,.,-1,.

# High-throughput results (PubChem)
